# Assay results: the supplement of paper PMC6089552
# Out of some 3,200 compounds screened, about 300 (9.4%) showed activity. This is one part of a sample in which actives are shown more often than they occur. A number with no mark means an inactive call.
# Test system: A673/TR/shEF
# Experiment: cell viability (LOESS-normalised, relative to median of negative controls) (log2 ratio); higher = more viable cells (less compound effect), active = hit call of the paper (over 3 MAD below the median)
# Settings: treatment time: 72 h
# How it was run: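 For three days, A673/TR/shEF Ewing sarcoma cells in 384-well plates (1,500 per well) were treated with library compounds at two or more concentrations or with DMSO controls, after doxycycline had been added or withheld 24 h beforehand to induce EWS-FLI1 shRNA knockdown. Viability was read by CellTiter-Glo luminescence on an Envision reader. The data were LOESS-corrected per plate, divided by the median of negative controls and log2-transformed.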
# [1] = 0.25 µM, library screen: screen1, EWS-FLI1 expression: high (no doxycycline)
# [2] = 0.25 µM, library screen: screen1, EWS-FLI1 expression: low (doxycycline-induced shRNA knockdown)
# [3] = 2.5 µM, library screen: screen1, EWS-FLI1 expression: high (no doxycycline)
# [4] = 2.5 µM, library screen: screen1, EWS-FLI1 expression: low (doxycycline-induced shRNA knockdown)
# [5] = 0.103 µM, library screen: screen3, EWS-FLI1 expression: high (no doxycycline)
# [6] = 0.103 µM, library screen: screen3, EWS-FLI1 expression: low (doxycycline-induced shRNA knockdown)
# [7] = 0.308 µM, library screen: screen3, EWS-FLI1 expression: high (no doxycycline)
# [8] = 0.308 µM, library screen: screen3, EWS-FLI1 expression: low (doxycycline-induced shRNA knockdown)
# [9] = 0.926 µM, library screen: screen3, EWS-FLI1 expression: high (no doxycycline)
# [10] = 0.926 µM, library screen: screen3, EWS-FLI1 expression: low (doxycycline-induced shRNA knockdown)
# [11] = 2.8 µM, library screen: screen3, EWS-FLI1 expression: high (no doxycycline)
# [12] = 2.8 µM, library screen: screen3, EWS-FLI1 expression: low (doxycycline-induced shRNA knockdown)
# [13] = 8.3 µM, library screen: screen3, EWS-FLI1 expression: high (no doxycycline)
# [14] = 8.3 µM, library screen: screen3, EWS-FLI1 expression: low (doxycycline-induced shRNA knockdown)
# [15] = 25 µM, library screen: screen3, EWS-FLI1 expression: high (no doxycycline)
# [16] = 25 µM, library screen: screen3, EWS-FLI1 expression: low (doxycycline-induced shRNA knockdown)
# [17] = 0.25 µM, library screen: screen2, EWS-FLI1 expression: high (no doxycycline)
# [18] = 0.25 µM, library screen: screen2, EWS-FLI1 expression: low (doxycycline-induced shRNA knockdown)
# [19] = 2.5 µM, library screen: screen2, EWS-FLI1 expression: high (no doxycycline)
# [20] = 2.5 µM, library screen: screen2, EWS-FLI1 expression: low (doxycycline-induced shRNA knockdown)
smiles,measurement,setting,value
CC1(C)C[C@@H]2C(=O)CC[C@@H]3O[C@]3(C)CC[C@H]21,cell viability (log2),[1],0.14
same,cell viability (log2),[2],0.0852
same,cell viability (log2),[3],0.132
same,cell viability (log2),[4],0.0776
CC1=C2C(=CO[C@H](C)[C@H]2C)C(=O)C(C(=O)O)=C1O,cell viability (log2),[1],0.0243
same,cell viability (log2),[2],0.0421
same,cell viability (log2),[3],0.12
same,cell viability (log2),[4],0.0982
COc1ccc2nc([S@@+]([O-])Cc3ncc(C)c(OC)c3C)[nH]c2c1,cell viability (log2),[5],0.0353
same,cell viability (log2),[6],-0.0468
same,cell viability (log2),[7],0.00454
same,cell viability (log2),[8],2e-05
same,cell viability (log2),[9],-0.0308
same,cell viability (log2),[10],-0.0128
same,cell viability (log2),[11],-0.0416
same,cell viability (log2),[12],0.00305
same,cell viability (log2),[13],0.0504
same,cell viability (log2),[14],0.0301
same,cell viability (log2),[15],-0.0361
same,cell viability (log2),[16],-0.0116
COc1ccc2nc([S+]([O-])Cc3ncc(C)c(OC)c3C)[nH]c2c1 (configuration not stated),cell viability (log2),[5],0.0555
same,cell viability (log2),[6],0.0372
same,cell viability (log2),[7],-0.0266
same,cell viability (log2),[8],0.0199
same,cell viability (log2),[9],-0.0106
same,cell viability (log2),[10],0.0522
same,cell viability (log2),[11],-0.0439
same,cell viability (log2),[12],0.0389
same,cell viability (log2),[13],-0.0449
same,cell viability (log2),[14],0.0231
same,cell viability (log2),[15],-0.03
same,cell viability (log2),[16],-0.014
Cc1c(OCC(F)(F)F)ccnc1C[S+]([O-])c1nc2ccccc2[nH]1 (configuration not stated),cell viability (log2),[5],0.0918
same,cell viability (log2),[6],0.101
same,cell viability (log2),[1],0.136
same,cell viability (log2),[2],0.0633
same,cell viability (log2),[17],0.166
same,cell viability (log2),[18],0.0843
same,cell viability (log2),[7],0.0516
same,cell viability (log2),[8],0.0264
same,cell viability (log2),[9],0.0709
same,cell viability (log2),[10],0.0884
same,cell viability (log2),[3],0.133
same,cell viability (log2),[4],0.126
same,cell viability (log2),[19],0.122
same,cell viability (log2),[20],0.0984
same,cell viability (log2),[11],0.0259
same,cell viability (log2),[12],0.0107
same,cell viability (log2),[13],-0.0254
same,cell viability (log2),[14],0.0817
same,cell viability (log2),[15],-0.241 (active)
same,cell viability (log2),[16],0.0393
COC(=O)C[C@H]1C(C)(C)[C@@H](OC(C)=O)[C@@H]2CC3C4CC(=O)O[C@@H](c5ccoc5)[C@]4(C)CCC3[C@@]1(C)C2=O (some centres not stated),cell viability (log2),[1],0.0705
same,cell viability (log2),[2],0.0161
same,cell viability (log2),[3],0.14
same,cell viability (log2),[4],0.112
C=C1CCC(=O)C(C)CCC2C1CC2(C)C (configuration not stated),cell viability (log2),[1],0.0584
same,cell viability (log2),[2],-0.00925
same,cell viability (log2),[3],0.119
same,cell viability (log2),[4],-0.105
COc1ccc(-c2oc3cc(O[C@@H]4O[C@H](CO)[C@@H](O)[C@H](O)[C@H]4O)c(OC)c(O)c3c(=O)c2OC)cc1O,cell viability (log2),[1],0.0438
same,cell viability (log2),[2],0.127
same,cell viability (log2),[3],0.0949
same,cell viability (log2),[4],0.0982
O=C(O)C1CN(CCCP(=O)(O)O)CCN1 (configuration not stated),cell viability (log2),[17],0.0853
same,cell viability (log2),[18],0.0707
same,cell viability (log2),[19],0.0988
same,cell viability (log2),[20],0.109
CC[N+](CC)(CC)CC(=O)Nc1c(C)cccc1C,cell viability (log2),[17],0.105
same,cell viability (log2),[18],0.169
same,cell viability (log2),[19],0.0372
same,cell viability (log2),[20],0.0518
